This is an account of results in the supplement of paper PMC6555819.

The assay relates to PPARa:RXRa (NR concentration 270 nM, RXRa partner concentration 90 nM). Description: PBM binding z-score (relative to random genomic background probes); higher = stronger binding; sequences stand for … in GC…GCGATTGACAGCGTAGAATGAAGG
As to the method: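 Protein-binding microarray (Agilent 4x180K custom design, double-stranded 60-nt probes: 5' GC cap, 34-nt variable region, 24-nt constant primer region; full probe sequence given). Purified or IVT nuclear receptor:RXRα heterodimers (3:1 NR:RXRα, mostly 270:90 nM) or homodimers were incubated for 1 h in PBS with 2% milk and no ligand, then detected with Alexa488 antibodies. Fluorescence from o1-orientation probes (~5 replicates averaged) was converted to z-scores against 500 random hg19 background probes. Variable regions are seed direct-repeat (DR0–DR5) sites, all their single-nucleotide variants and half-site ablations.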
The sequence TCTAGTTGGTCACGGAGGGCACACACGACGGGTA came in with a PBM binding z-score of 1.38.
To CAAACCAGGTCAAAGGTCAAAGTCGAGCCAACCA belongs 7.46.
To AGAATGAGGTTACCAAAGGTCAGGGAAACGCTTG belongs 5.55.
For AATACAGGGTAACTAGGCCAGAGTAGGTACGAAT the value was 2.01.
CGTCCAAGGTCAATGCTAGATCAGTGAAAGCATT registered a PBM binding z-score of 4.78.
For ATCGAAAGGTCGACGAGGTGAGTAAACACCGTTT the value was 4.51; for GCTGCTAGGTCAACTGATGGTCACCTAAAGCTCG, 3.99; for ATCGAAAGGTCCACGAGGTGAGTATACACCGTTT, 0.734.
To CCTACTGGGCCTAAGGTCATTGATTCCAATGCTC belongs 4.53; to TTACCAAGGTCAAGGTCGTTGATCCCTCTGTAGA, 5.9.
Turning to ATATGTAGGTTAAGCGTCATTCAGGTTGGTTCGC, the PBM binding z-score turned out to be 4.16.
To CAAACGAGGTCAAAGGTCAAAGTCGAGCCAACCA belongs 7.69; to AGAACGAGGTCACGCTGAGTTGATAGCAGAGTAG, 6.34.
For TAGCCTAGGTTATGGGCCAGTATACCACGCGAAC the value was 0.542.
To CGAACAAGGTCATTGACAGGACAGTGAATAGTAA belongs 5.93.
With TGTCAACGTTCAAAGGTAACGTAAGTATCCACAC, the PBM binding z-score turned out to be 1.49.
For GCATATAGGTAATACAAGGTCAAAGTCCGATTGT the value was 4.21; for TCTAGTTGGTCACGGAGGTCCCACACGACGGGTA, 0.66.
For CAAACTAGGTCACAGTGGTCAAAGTCCGTGCGTA the value was 5.
For ATCGAAAGGTCGACGCGGTGAGTATACACCGTTT the value was 3.97; for CAAACAAGGTCAAAGGTCAAAGTCGAGCCAACCA, 7.41; for ACTCGGTGGACAAAGGTCAGAGCTACGCCAGTGA, 4.25.
In turn, CCTACTGGGCCGTTCAGAGGTCATTGATCATATG gave a PBM binding z-score of 3.56.
To TACCCTAGGTCATTGGGCCAGTATAGTACGCATC belongs 4.06; to TAGCCTAAGTCATGCGGGCCAGTATAGTGTCGGC, -0.167.
To AGTCAAAGTTTATCTAGGTAACGTAAGATATGCT belongs 2.17; to CCAGACAGGTGAGAAGGTAACTCAGCCTCGATTA, 0.833.
To TAGCCTAGGTCATGGGCCAGTGTACCACGCGAAC belongs 4.38.
In turn, CCTTACGGGTTACTCCAGGTTATAGCATCGGAGT displayed a PBM binding z-score of 1.45.
For ATATGTAGGTTATCTGGGGTCATTCAGACTAGGC the value was 5.4.
Consider ATATGTAGGTTACCTGGGGTCATTCAGACTAGGC, for which the PBM binding z-score turned out to be 5.73.
To CCTAGTGGGCCAAGGTCATTGATCAGTCAAAGCA belongs 3.87.
To CTACCAAGGTCAACAAGGTCGTTGATTACTATTC belongs 6.16; to AACGAAAGGTCGAAGGTGAGTATACCCACCCGAA, 4.89.
Regarding TTACCAAGGTGAACGGTCGTTGATGCACGCCTTG, the PBM binding z-score worked out at 2.04.
To AGTCAAAGTTCAGGACGAGGTAACGTTAAGCACG belongs 3.34; to ATATGTAGGTTATCGGGTCATACAGTTTGCGCAT, 5.09; to TCTTGTAGATCAACAGGAGGTTAATAAAGATCGA, 1.23.
To CGAACTAGGTCAAGGCCAGTGAATCTCCGCACGC belongs 5.04; to TGTCAATGTTCAAAGGTAACGTAAGTATCCACAC, 1.3.
